The values that follow come from PubChem BioAssay.

Broadly, the inhibition is the relative decrease from the control value, in per cent.

The nature of test [1]: blockers of polyQ-driven CASP3 activation – cell-based (AID 1583). As to conditions: polyglutamine-induced caspase-3 activation, cell assay; stronger effect = higher value;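 tested at 10 µM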.
Test [2] is described as follows: yeast 75Q aggregation reduction – 75Q-TubU reporter (AID 1593). As to conditions: Yeast 75Q polyglutamine aggregation reporter.
Test [3] is described as follows: restoration of touch response, mutant HTT neurons – whole organism, C. elegans mechanosensory neurons, N-terminal huntingtin (AID 1599). As to conditions: C. elegans polyQ-huntingtin mechanosensory neurons, stronger effect = higher value.
Test [4] can be described thus: blockers of cytochrome c efflux from mitochondria – biochemical, purified mitochondria (AID 1603).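 Note: mouse liver mitochondria challenged with calcium chloride; signal normalized to the plate average as 100%.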 Particulars: stronger effect = lower value.
Test [5] is described as follows: polyglutamine aggregate formation blockers (AID 1604). Particulars: polyglutamine-induced protein aggregation inhibition assay; stronger effect = higher value; tested at 2.5 µM.
The nature of test [6]: glutamate transport activators, MN-1 cells, MN-1 cell line (AID 1612).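 Note: tested at 1 µM final; 0% = mean of DMSO vehicle wells on each plate; positive means more glutamate uptake than control and negative means less.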 As to conditions: MN-1 motor neuron cells, stronger effect = higher value.
Test [7] can be described thus: 75Q-TubH aggregate inhibition, S. cerevisiae, yeast (AID 1616). Particulars: S. cerevisiae 75Q-TubH polyglutamine aggregation suppression; stronger effect = higher value.
Test [8] is described as follows: compounds altering viability of human ES cells (AID 493140; call rule not given here;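 note: cells exposed to compounds for four days before counting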). Particulars: human embryonic stem cell survival screen; stronger effect = higher value.
Test [9] is described as follows: signal quenchers or enhancers, Cy5 substrate/SSB – biochemical, NIH Clinical Collection, E. coli SSB, artefact control for HCV NS3 helicase inhibitor project (AID 743268; call rule not given here). As to conditions: Cy5-oligo bound E. coli SSB, fluorescence interference.
For test [10], the system named is Hepatitis C virus NS3 helicase. Put plainly: blockers of NS3h binding to DNA – biochemical, fluorescence polarization, NIH Clinical Collection, primary screen (AID 743270; call rule not given here). As to conditions: NS3 helicase binding to Cy5-dT15 DNA, stronger effect = higher value, concentration not given here. (In general: Polarisation of emitted light reports the rotation of a fluorescent probe.)

The target in test [11] is Single-stranded DNA-binding protein (Escherichia coli (strain K12)) (UniProt P0AGE0). The experiment in a line: SSB-ssDNA binding inhibitors – biochemical, fluorescence polarization, NIH Clinical Collection, counter-screen for HCV NS3 helicase inhibitor project (AID 743271; in the data active = inhibition above about 28%). Particulars: E. coli SSB-DNA binding, stronger effect = higher value, concentration not given here.
A short description of test [12]: compounds distorting NS3 helicase fluorescence signal – biochemical, NIH Clinical Collection, artefact control for HCV NS3 helicase inhibitor project (AID 743272; call rule not given here;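 note: HCV NS3 helicase with a Cy5 labelled single stranded DNA probe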). Particulars: fluorescence interference counterscreen, HCV NS3 helicase assay; stronger effect = lower value. In general terms: The purpose of a counterscreen is to sort out artefacts and off-target activity.
Test [13] is described as follows: modulation of C. elegans fzo-1 (AID 1259413; call rule not given here;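 note: fzo-1 mutant C. elegans worms in liquid wells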). Particulars: C. elegans fzo-1 modulator screen, mean read-out; stronger effect = higher value.
Test [14] addresses Mitogen-activated protein kinase 7 (Homo sapiens) (UniProt Q13164). The experiment in a line: Gal4-ERK5 driven luciferase induction – cell-based, HTS, primary screen (AID 1508626;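 active = luciferase signal above three times the same-plate solvent-only control wells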;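 note: luciferase driven by Gal4-ERK5 fusion binding five Gal4 sites before minimal TATA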). As to conditions: HeLa Gal4-ERK5 transactivation, 18 h, at 5 µM, stronger effect = higher value.
The nature of test [15]: galactose survival enhancers in mitochondrial complex I cybrids – cell-based, galactose medium, ATP luminescence, primary screen (AID 1645843;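 active = z-score of at least 1.8 in each of two replicates, scored against plate mean and spread of sample wells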;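 note: positive z means more ATP and so rescue of galactose-driven cybrid death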). Particulars: complex I mutant cybrid cells, 72 h, stronger effect = higher value.
The next test has as its system R275C/beta1. The experiment in a line: BK channel mutant inhibitors and activators – cell-based, U2OS BacMam, thallium flux, beta subunits, selectivity assay, profiling panel (AID 1259406).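 Note: initial slope of Thallos dye fluorescence rise after thallium is added; log ratio against the mean of 0.3% DMSO vehicle wells on the same plate.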 Particulars: U2OS BacMam BK variants, at 30 µM.
A further test has as its system R275C/beta2Delta. The test is described as above. As to conditions: U2OS BacMam BK variants, at 30 µM.
In the next test the test system is R275C/beta4. The test is described as above. As to conditions: U2OS BacMam BK variants, at 30 µM.
The next test relates to R275C/Slo1WT/beta2. Described as above. Particulars: U2OS BacMam BK variants, at 30 µM.

SMILES strings stand for the structures. Several values for one entry are separate records, joined by “and”; a condition that tells them apart may be missing. Equal entries are not always repeated. For some assays here: Measured potencies and affinities stand elsewhere. Some structures have more than one record in an assay (separate samples or runs), and their calls can disagree. Activity calls are given as the source filed them.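 Rule for the calls, unless noted: active = thallium flux through the channel raised or lowered by more than 3 SD from vehicle-only wells, actives on both sides; inactive = the rest.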

Chain of Mitogen-activated protein kinase 7 (Homo sapiens) (Q13164 whole entry, looked up, the tested form may be a part): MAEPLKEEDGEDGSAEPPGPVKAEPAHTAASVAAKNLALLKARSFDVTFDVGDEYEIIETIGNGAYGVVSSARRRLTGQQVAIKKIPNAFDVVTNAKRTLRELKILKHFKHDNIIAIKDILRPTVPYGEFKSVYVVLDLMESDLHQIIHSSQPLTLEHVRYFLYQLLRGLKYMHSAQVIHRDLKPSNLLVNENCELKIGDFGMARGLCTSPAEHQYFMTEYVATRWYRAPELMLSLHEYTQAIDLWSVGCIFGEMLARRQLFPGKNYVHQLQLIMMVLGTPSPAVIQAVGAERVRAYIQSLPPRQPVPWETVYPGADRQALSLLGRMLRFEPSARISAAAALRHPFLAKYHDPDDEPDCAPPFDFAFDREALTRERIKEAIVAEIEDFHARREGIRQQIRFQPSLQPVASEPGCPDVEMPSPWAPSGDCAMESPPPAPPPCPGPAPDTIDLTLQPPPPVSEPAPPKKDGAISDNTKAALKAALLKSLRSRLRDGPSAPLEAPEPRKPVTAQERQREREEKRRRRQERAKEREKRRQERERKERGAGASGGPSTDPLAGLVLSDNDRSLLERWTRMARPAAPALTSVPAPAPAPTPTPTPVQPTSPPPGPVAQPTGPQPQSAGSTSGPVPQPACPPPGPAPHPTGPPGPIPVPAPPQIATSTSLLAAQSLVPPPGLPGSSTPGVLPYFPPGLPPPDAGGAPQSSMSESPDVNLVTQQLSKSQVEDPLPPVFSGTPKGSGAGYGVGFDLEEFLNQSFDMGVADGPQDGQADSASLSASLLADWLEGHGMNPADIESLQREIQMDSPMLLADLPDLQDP

As to `NS(=O)(=O)c1cc(C2(O)NC(=O)c3ccccc32)ccc1Cl` (stereo not drawn), the inhibition in test [1] was 2.88%; in [10], -2.27% (inactive); in test [11], 1.05% (inactive). Also, the score in test [2] turned out to be 1.55. The rescue above control in test [3] was -4.25. Also, the cytochrome c release ratio in test [4] is 0.9. Further, in test [5], the inhibition of aggregation was 77%. In test [6], the glutamate uptake change is -2.06%. The same molecule registered an aggregation suppression score in [7] of 1.49. The survival in test [8] is 4.42 (inactive). For the same molecule, the fluorescence ratio is 0.81 (inactive) in [9] and 1 (inactive) in test [12]. Besides, in test [13], the mean signal was 251 (inactive). The luciferase signal in [14] was 36 AU (inactive). In test [15], the z-score was 0.15 (inactive). The log fold change Tl+ flux is -0.0254 (inactive) in the test with R275C/beta1, -0.0423 (inactive) in the test with R275C/beta2Delta, -0.0855 (inactive) with R275C/beta4 and 0.0191 (inactive) in the test with R275C/Slo1WT/beta2.

`CN[C@H]1CC[C@@H](c2ccc(Cl)c(Cl)c2)c2ccccc21`: the mean signal in test [13] is 250 (inactive). The luciferase signal in test [14] is 48 AU (inactive). The z-score in test [15] is -1.29 (inactive) and -1.52 (inactive) and -0.69 (inactive). In addition, the log fold change Tl+ flux was 0.549 (active) and 0.546 (active) in the test on R275C/beta1; -0.0453 (inactive) and -0.0183 (inactive) with R275C/beta2Delta; 0.997 (active) and 0.996 (active) in the test with R275C/beta4; 0.019 (inactive) and -0.2 (active) in the test with R275C/Slo1WT/beta2.

Consider `CCc1nc(N)nc(N)c1-c1ccc(Cl)cc1`, for which the inhibition is -13.9% in [1], -1.36% (inactive) in test [10] and 1.81% (inactive) in test [11]. In test [2], the score turned out to be 1.35. In addition, the rescue above control in test [3] is 26.6. Moreover, the cytochrome c release ratio in [4] came to 1.05. In [5], this molecule registered an inhibition of aggregation of 85.8%. Besides, in [6], the glutamate uptake change is 14.1%. Also, the aggregation suppression score in test [7] was 0.999. In addition, the survival in test [8] was 16.9 (inactive). The fluorescence ratio in [9] was 0.95 (inactive); in test [12] it was 0.94 (inactive). Also, the mean signal in test [13] was 234 (inactive). The luciferase signal in [14] is 104 AU (inactive). For the same molecule, in test [15], the z-score was 0.72 (inactive). Besides, the log fold change Tl+ flux is -0.00379 (inactive) with R275C/beta1, 0.00565 (inactive) in the test with R275C/beta2Delta, -0.00455 (inactive) with R275C/beta4 and -0.0705 (inactive) in the test on R275C/Slo1WT/beta2.

Take `CO[C@@]1(NC(=O)Cc2cccs2)C(=O)N2C(C(=O)O)=C(COC(N)=O)CS[C@@H]21`: the inhibition in [1] was 10%; in test [10], 0.45% (inactive); in test [11], 27.7% (active). The same molecule yielded a score in [2] of 0.25. In addition, the rescue above control in test [3] was -4.75. The cytochrome c release ratio in test [4] was found to be 0.94. The same molecule returned an inhibition of aggregation in [5] of 27.8%. In addition, in test [6], the glutamate uptake change is -21.4%. In addition, in test [7], the aggregation suppression score turned out to be 0.182. The survival in test [8] is 2.08 (inactive). For the same molecule, the figures for the fluorescence ratio in test [9] and in [12] were 1.06 (inactive) and 1.01 (inactive), respectively. In addition, the mean signal in test [13] is 248 (inactive). The luciferase signal in [14] is 108 AU (inactive). In [15], the z-score is -0.58 (inactive). In addition, the log fold change Tl+ flux is 0.00671 (inactive) in the test with R275C/beta1, -0.0512 (inactive) in the test with R275C/beta2Delta, 0.0012 (inactive) in the test on R275C/beta4 and 0.00869 (inactive) in the test with R275C/Slo1WT/beta2.

With `NCc1ccc(S(N)(=O)=O)cc1`, the inhibition in [1] is -6.75%; in [10] it was -7.73% (inactive); in test [11], 1.05% (inactive). The score in test [2] was 1.19. Besides, the rescue above control in test [3] is -7.83. For the same molecule, the cytochrome c release ratio in [4] is 0.88. Also, in test [5], the inhibition of aggregation was determined as 81.7%. Moreover, the glutamate uptake change in test [6] was -7.14%. This molecule registered an aggregation suppression score in test [7] of 1.05. The survival in [8] was 13.4 (inactive). The fluorescence ratio in test [9] and in test [12] was 1.01 (inactive) throughout. The mean signal in [13] is 250 (inactive). The luciferase signal in test [14] was 92 AU (inactive). Further, the z-score in [15] was 1.92 (inactive). Besides, the log fold change Tl+ flux in the test on R275C/beta1 was -0.0404 (inactive); in the test with R275C/beta2Delta, 0.176 (active); in the test on R275C/beta4, -0.0166 (inactive); in the test on R275C/Slo1WT/beta2, -0.0456 (inactive).
